The source of these data is PubChem BioAssay (Tox21).

The structures appear in SMILES notation. Records with an inconclusive call do not appear. Entries that show only a call come without a potency. Calls of active or inactive are those of the source. Calls come from the whole dose curve; as a rule, active = well fitted cell-killing curve with a large enough effect in the repeat runs; inconclusive = weak or mixed curves, or effect the other way; inactive = flat fitted curve, though single readings scatter.

This assay is described as follows: qHTS assay to identify small molecule that activate the aryl hydrocarbon receptor (AhR) signaling pathway - cell viability counter screen (AID 743086).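 Note: HepG2 liver cells carrying the AhR DRE luciferase reporter; nearly all actives have a fitted effect of over 45% in size.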 Conditions: HepG2-AhR-luc viability, CellTiter-Fluor, 24 h; series mostly up to 70.3 µM. From the text: U.S. Tox21 Program National Center for Advancing Translational Sciences [NCATS] NIH Chemical Genomics Center [NCGC] U.S. Environmental Protection Agency [EPA] National Institutes of Environmental Health Sciences [NIEHS] National Toxicology Program [NTP] U.S. Food and Drug Administration [FDA] Tox21 Assay overview: The Aryl hydrocarbon Receptor (AhR), a member of the family of basic helix-loop-helix transcription factors, is crucial to adaptive responses to environmental changes. AhR mediates cellular responses to environmental pollutants such as aromatic hydrocarbons through induction of phase I and II enzymes but also interacts with other nuclear receptor signaling pathways A cell based HepG2-AhR-luc assay (HG2L7.5c1 cell line, developed by Dr. Michael S. Denison, University of California at Davis) was used to assess the activation of AhR. HepG2 (human hepatocellular carcinoma) cells were stably transfected with an Ah receptor-responsive firefly luciferase reporter gene plasmid containing 20 dioxin responsive elements and luciferase reporter gene. Increased luciferase activity can be used to identify the compounds that induce AhR activation. The cytotoxicity of the compounds screened against the HepG2-AhR-luc cell line was tested in parallel by measuring the cell viability using CellTiter-Fluor assay in the same wells.
Tox21 Assay Protocol Summary: 4000 cells in 5 uL/well were dispensed into white wall/solid bottom 1536-well plates using a Multidrop Combi (Thermo Fisher Scientific Inc., Waltham, MA) dispenser. After the assay plates were incubated at 37C for 5 h, 23 nL of compound or DMSO vehicle was transferred to the assay plates by a pintool station (Kalypsys, San Diego, CA). The plates were incubated at 37C for 24 hr. For cell viability measurement, 1 ul/well of CellTiter-Fluor reagent (Promega, Madison, WI) was added into the assay plates using a Flying Reagent Dispenser (FRD) (Aurora Discovery, CA),and then the assay plates were incubated at 37C for 30 min. The fluorescence intensity in the plates was measured using a ViewLux plate reader (PerkinElmer, Shelton, CT), followed by the addition of 4 uL of ONE-Glo Luciferase Assay reagent (Promega) using an FRD (Aurora Discovery). After the assay plates were incubated at room temperature for 30 min, luminescence intensity was measured using a ViewLux plate reader (Perkin Elmer).
In the case of `COCCOCCO`, the Potency entry was “inactive”.

Take `CC(=O)C(C)(C)C`: the Potency entry was “inactive”. Under `CC/C(=N\OC/C=C/Cl)C1=C(O)CC(C2CCOCC2)CC1=O` (stereo not given) stands “inactive”. Consider `CCC(COC(=O)c1cc(OC)c(OC)c(OC)c1)(c1ccccc1)N(C)C` (stereo not given), for which the Potency entry is “inactive”. Under `CCC(Br)(CC)C(=O)NC(N)=O` stands “inactive”; under `COC(=O)C(C)N(C(=O)Cc1ccccc1)c1c(C)cccc1C` (stereo not given), “inactive”; under `O=C(O)COc1ccc(Cl)cc1`, “inactive”.

`CCCC(=O)Cl`: the Potency result is “inactive”.

Consider `COC1=CC(=O)O[C@@H](CCc2ccccc2)C1`, for which the Potency entry was “inactive”. Under `O=C(NCc1cccnc1)Nc1ccc([N+](=O)[O-])cc1` stands “inactive”; under `Cn1sc(Cl)cc1=O`, “inactive”; under `O=Cc1ccc2c(c1)OCO2`, “inactive”.

As to `C=CCC1([C@H](C)CCC)C(=O)NC(=O)NC1=O`, the Potency entry is “inactive”.

Regarding `C=CC(=O)OCCCCO`, the Potency result is “inactive”.

Consider `C=CC[C@]1(O)CC[C@H]2[C@@H]3CCC4=CC(=O)CCC4=C3C=C[C@@]21C`, for which the Potency entry is “inactive”. Under `BrCC(Br)C1CCC(Br)C(Br)C1` (stereo not given) stands “inactive”; under `Clc1ccc(C(OCCN2CCCCC2)c2ccccc2)cc1` (stereo not given), “inactive”.

As to `C=CCOC(C)=O`, the Potency result is “inactive”. Under `CCOC(=O)CBr` stands “inactive”; under `C=CCN1CC[C@]23c4c5ccc(O)c4O[C@H]2C(=O)CC[C@@]3(O)[C@H]1C5`, “inactive”. Under `O=C(O)c1ccccc1C(=O)Nc1cccc2ccccc12` stands “inactive”; under `CCOc1ccc(C(C)(C)COCc2cccc(Oc3ccccc3)c2)cc1`, “inactive”. Under `CC(Cl)Cl` stands “inactive”. `Cc1ccc(N)cc1C`: the Potency result was “inactive”. Under `Cl/C=C\C[N+]12CN3CN(CN(C3)C1)C2` stands “inactive”; under `O=NN1CCCCCC1`, “inactive”. Under `CCCC(Cn1cncn1)c1ccc(Cl)cc1Cl` (stereo not given) stands “inactive”. Under `O=C(C(Cl)(Cl)Cl)C(Cl)(Cl)Cl` stands “inactive”; under `CCCCCCCCCC(=O)O[C@H]1CC[C@H]2[C@@H]3CCC4=CC(=O)CC[C@@H]4[C@H]3CC[C@]12C`, “inactive”. Consider `CCOP(=O)(OCC)O/C(=C/Cl)c1ccc(Cl)cc1Cl`, for which the Potency result was “inactive”. With `ClP(Cl)(Cl)(Cl)Cl` the entry was “inactive”; with `O=C(O)CC(Cl)C(=O)O` (stereo not given), “inactive”. With `CCOP(O)OCC` the entry was “inactive”.

For `C=CCCl`, the Potency entry is “inactive”. With `N#C/C(N)=C(/N)C#N` the entry was “inactive”; with `Clc1cc(Cl)c(Cl)c(Cl)c1`, “inactive”; with `CCCCN(N=O)C(=N)N[N+](=O)[O-]`, “inactive”. For the compound `CC(C)(C)C(O)C(Oc1ccc(Cl)cc1)n1cncn1` (stereo not given), the Potency entry is “inactive”. Under `C=C(C#N)CCC#N` stands “inactive”; under `O=NN1CCNCC1`, “inactive”.
